# High-throughput results as filed in PubChem BioAssay.
# Only some compounds are listed: those with a hit (about 10% of all), similar ones and a draw of the others.
# HP1b binding inh: HTS for Inhibitors of HP1-beta Chromodomain Interactions with Methylated Histone Tails. Chromobox protein homolog 1 (Homo sapiens), P83916. 390,000 tested, 0.56% active. AlphaScreen HP1-beta / biotin-H3K9me3 peptide binding. AID 540317, 2011. Potency, µM (series often up to 114 µM), for the others: top-dose activity change, negative = inhibition, usual class: inhibitors; also: nearly all actives have a fitted effect of over 70% in size
#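 AlphaScreen: HP1-beta (50 nM) preformed 30 min with biotin-H3(1-18)K9me3 peptide (50 nM) in PBS pH 7.4, 0.01% Tween-20. Compound added for 30 min at RT, then streptavidin donor/nickel chelate acceptor beads (10 ug/mL) for 30 min.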
# G9a inh: qHTS Assay for Inhibitors of Histone Lysine Methyltransferase G9a | G9a H3K9 monomethylation, AlphaScreen, 2 h | Potency, µM (doses to about 102 µM), inactives show at the highest dose activity, negative = inhibition, usual class: inhibitors | 350,000 tested, 8.8% active; also: % is scaled to controls: 0 for no effect and ±100 for the full control effect; nearly all actives have a fitted effect of over 75% in size
#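 G9a (20 nM) preincubated 15 min RT with compounds, then 500 nM biotinylated H3K9 peptide and 20 uM SAM added; 2 h RT reaction. Monomethyl-H3K9 product detected by AlphaScreen with anti-H3K9me1 antibody, streptavidin donor and anti-rabbit IgG acceptor beads.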
# JMJD2A Tudor inh: qHTS Assay for Inhibitors of JMJD2A-Tudor Domain. Lysine-specific demethylase 4A (Homo sapiens), O75164. AlphaScreen JMJD2A-Tudor / H3K4me3 peptide binding. Potency, µM (series often up to 114 µM), for the others: at the highest dose activity change, negative = inhibition, usual class: inhibitors. 390,000 tested, 4.4% active. AID 504339, 2011; also: % is scaled to controls: 0 for no effect and ±100 for the full control effect; nearly all actives have a fitted effect of over 50% in size
# Target sequence (O75164 whole entry, looked up, the tested form may be a part): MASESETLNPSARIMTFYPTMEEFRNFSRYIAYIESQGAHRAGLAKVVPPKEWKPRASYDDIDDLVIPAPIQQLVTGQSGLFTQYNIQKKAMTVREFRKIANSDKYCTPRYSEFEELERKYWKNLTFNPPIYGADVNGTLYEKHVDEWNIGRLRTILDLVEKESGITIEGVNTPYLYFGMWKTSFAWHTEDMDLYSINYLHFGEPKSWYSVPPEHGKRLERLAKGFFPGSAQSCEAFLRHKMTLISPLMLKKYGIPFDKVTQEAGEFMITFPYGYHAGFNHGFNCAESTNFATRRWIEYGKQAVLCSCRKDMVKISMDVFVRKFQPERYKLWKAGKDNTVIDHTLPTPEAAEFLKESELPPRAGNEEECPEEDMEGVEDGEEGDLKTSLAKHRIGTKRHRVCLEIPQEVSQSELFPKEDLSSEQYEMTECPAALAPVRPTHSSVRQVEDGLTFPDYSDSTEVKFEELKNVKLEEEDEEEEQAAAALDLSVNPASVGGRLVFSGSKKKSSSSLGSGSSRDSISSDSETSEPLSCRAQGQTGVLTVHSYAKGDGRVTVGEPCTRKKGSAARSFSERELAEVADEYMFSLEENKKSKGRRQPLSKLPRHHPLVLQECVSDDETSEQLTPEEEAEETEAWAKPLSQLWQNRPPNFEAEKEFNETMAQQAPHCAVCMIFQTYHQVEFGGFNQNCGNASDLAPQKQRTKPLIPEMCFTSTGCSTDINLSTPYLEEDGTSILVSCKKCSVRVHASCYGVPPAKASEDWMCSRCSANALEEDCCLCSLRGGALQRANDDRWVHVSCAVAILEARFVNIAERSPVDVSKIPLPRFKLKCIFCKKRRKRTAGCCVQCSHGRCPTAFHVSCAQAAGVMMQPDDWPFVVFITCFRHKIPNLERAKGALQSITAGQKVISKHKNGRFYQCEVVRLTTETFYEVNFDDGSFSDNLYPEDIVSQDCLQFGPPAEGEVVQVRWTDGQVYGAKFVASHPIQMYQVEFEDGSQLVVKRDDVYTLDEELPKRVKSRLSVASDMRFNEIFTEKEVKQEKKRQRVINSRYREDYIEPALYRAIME
# GLS inh: qHTS for Inhibitors of Glutaminase (GLS) | Glutaminase kidney isoform, mitochondrial (Homo sapiens), O94925 | GLS enzymatic activity, qHTS titration | Potency, µM (series often up to 45.5 µM), for the others: at the highest dose activity change, negative = inhibition, actives largely listed as inhibitors | 410,000 tested, 0.21% active; also: % is scaled to controls: 0 for no effect and ±100 for the full control effect
#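 Compounds were pin-transferred onto hKGA, after which L-glutamine (1 mM solution) and a detection mix of glutamate oxidase, HRP and Amplex Red were added. Initial and 30 min RT fluorescence reads were collected.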
# BAZ2B block: qHTS Assay for Inhibitors of BAZ2B; 360,000 tested, 4.4% active; Bromodomain adjacent to zinc finger domain protein 2B (Homo sapiens), Q9UIF8; AlphaScreen BAZ2B-H3K14Ac peptide displacement; Potency, µM (doses to about 114 µM), for the others: at the highest dose activity change, negative = inhibition, most hits filed as inhibitors; also: % is scaled to controls: 0 for no effect and ±100 for the full control effect; nearly all actives have a fitted effect of over 60% in size
#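 In this displacement format the biotinylated H3(5-23) peptide acetylated at Lys14 serves as ligand at 50 nM, with BAZ2B at 50 nM in PBS pH 7.4 containing 0.01% Tween-20. Donor and acceptor beads are 10 ug/mL final.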
# An asterisk follows results filed as active; ? = inconclusive; · = no result shown; ! = not active in a repeat; [ ] = dose if it differs, or a comment. Calls follow the shape of the dose curve; as a rule, active = well fitted curve in the direction sought with a large enough effect; inconclusive = small, poorly fitted or top-dose-only effect, or another doubt; inactive = no such curve, though single readings can be large; an effect the other way counts as inactive or inconclusive. Potency is read from the fitted curve at half-maximal effect.
SMILES,HP1b binding inh,G9a inh,JMJD2A Tudor inh,GLS inh,BAZ2B block
CC1CCCCN1S(=O)(=O)c1cc2c(=O)nc3ccccn3c2cc1Cl (stereo not given),45%,2%[59 µM],-6%,-3%,3%
O=C(C1=C(O)C(=O)N(CCCn2ccnc2)C1c1ccccc1)c1ccco1 (stereo not given),28%,·,-9%,17%,-18%
O=C(Nc1ccc2nc(-c3ccco3)c(-c3ccco3)nc2c1)N1CCCC1,10µM*,·,14µM*,·,·
COc1cccc(C(=O)Nc2cccc(C(=O)OCc3cc(=O)n4c(C)csc4n3)c2)c1,20%,7%[59 µM],-3%,9%,-18%
COc1ccc(CCNCC(O)Cn2c3ccccc3c3ccccc32)cc1OC (stereo not given),-6%,?,-35%,-4%,?
CCOC(=O)C1=C(CN2CCN(c3ccc(Cl)cc3)CC2)NC(=O)NC1c1ccc(F)cc1 (stereo not given),-15%,-6%[59 µM],?,9%,-4%
Cc1ccc(C)c(N2CCN(C(=O)c3cc(S(=O)(=O)N4CCCC4)c[nH]3)CC2)c1,0%,-9%[59 µM],-28%,3%,?
NC(=O)C1CCCN(CC(O)COCc2ccc(Cl)cc2)C1 (stereo not given),-32%,-10%,18µM*,-1%,50µM*
CCC(C)N(CCNC(=O)CC1Oc2ccc(C)cc2NC1=O)C1CCCCC1 (stereo not given),36%,50µM*,-14%,16%,9%
CS(=O)c1ccccc1-c1nc(-c2cccc(Cl)c2)no1 (stereo not given),-2%,-3%,35µM*,-3%,3%
CCOC(=O)[C@H](CCc1ccccc1)NC(C)C(=O)N1CC2(CC1C(=O)O)SCCS2 (stereo not given in full),·,·,·,-2%,·
Cc1ccc(CSc2ccc(-c3ccc4c(c3)OCO4)nn2)cc1,19%,50µM*,8%,-1%,-2%
COc1ccc2c(CC(=O)Nc3ccc(OC)c(S(=O)(=O)N4CCOCC4)c3)coc2c1,2%,0%[59 µM],-23%,1%,-31%
O=C(COC(=O)c1ccc(Cl)cc1O)NC(=O)C1CCCCC1,21%,50µM*,6%,1%,-15%
NCCSSCCN,13µM*,22µM*,-6%,0%,-12%
O=C(O)CC(NC(=O)C1c2ccccc2Oc2ccccc21)c1ccc(Cl)cc1 (stereo not given),19%,11µM*,-36%,-3%,-7%
COc1ccc(C2C(C(=O)OC(C)C)=C(C)N=c3s/c(=C\c4cccs4)c(=O)n32)cc1 (stereo not given),-5%,-12%,-30%,-2%,?
Cc1cc(-c2csc(NC(=O)c3ccc(=O)[nH]c3)n2)c(C)n1Cc1ccccc1,10%,?,?,-8%,-25%
O=C(COC(=O)Cc1ccsc1)Nc1ccc(Br)cc1F,64%,35%[12.7 µM],11%,2%,3%
Clc1cccc(-c2csc(Nc3cccnc3)n2)c1,13%,45µM*,-7%,7%,-3%
O=C1c2ccccc2-c2onc3ccc(NCCCn4ccnc4)c1c23,?,-26%[12.7 µM],50µM*,-26%,14µM*
CCOC(=O)[C@]12CCC=C1N(CCC1=CCCCC1)C(=O)[C@H](CC(=O)NCCCCc1ccccc1)C2,·,·,·,-6%,·
CCc1ccc(NC(=O)CC2C(=O)OCCN2CC)cc1 (stereo not given),27%,1.8µM*,-16%,-4%,-12%
Cc1cc2c(c(=O)n1Cc1ccc3c(c1)OCO3)C(c1cccnc1)C(C#N)=C(N)O2 (stereo not given),30%,?,-9%,24%,1%
Cn1cnc(S(=O)(=O)N2CCCCC2c2cc(C(=O)Nc3ccc(F)c(Cl)c3)no2)c1 (stereo not given),·,·,·,-9%,·
SMILES,HP1b binding inh,G9a inh,JMJD2A Tudor inh,GLS inh,BAZ2B block
CCc1nn(-c2ccccc2)c2c1-c1cc(OC)c(OC)cc1C1(N2)C(=O)Nc2ccccc21 (stereo not given),-21%,79µM*,?,-3%,?
O=C(O)c1cccc(-n2c(/C=C/c3cccc([N+](=O)[O-])c3)nc3ccccc3c2=O)c1,-1%,2%[0.501 µM],-15%,4%,-37%
Cc1[nH]c2ccc(C(=O)OC(C)C(=O)N(C)C3CCCCC3)cc2c1C (stereo not given),?,45µM*,?,-2%,56µM*
Cc1ccc(-c2csc(N3CCN(c4cc5c(cc4Cl)nc(-c4ccncc4)n5CCN4CCCCC4)CC3)n2)cc1,-5%,22µM*,?,-26%,?
Oc1ccc(-c2nc(-c3ccc(F)cc3)c(-c3ccncc3)[nH]2)cc1,10%,13µM*!,?,0%,?
CCCC(=O)N(c1ccc2oc(-c3ccccc3)c(C(=O)OCC)c2c1)S(=O)(=O)c1ccc(C)cc1,66%,-17%[59 µM],-25%,-8%,-1%
Clc1ccccc1-c1nnc2sc(-c3cccs3)nn12,-14%,35µM*,-21%,-19%,6%
COc1ccccc1C(=O)Nc1cccc(C(=O)OCc2cc(=O)n3ccsc3n2)c1,44%,1%[59 µM],-30%,-9%,-3%
S=C(Nc1ccccc1)N1N=C(c2cccs2)CC1c1cccs1 (stereo not given),-15%,·,20µM*,?,-16%
O=C1COc2ccc(-c3n[nH]c(=O)c4ccccc34)cc2N1,42%,21%[12.7 µM],-8%,9%,-8%
CC1CCC2(CC1)Nc1ccccc1C(=O)N2c1ccccc1 (stereo not given),19%,71µM*,-15%,-6%,5%
Cn1c(SCc2ccc(F)cc2)nnc1-c1ccccn1,30%,-5%,?,-3%,50µM*
COc1ccccc1OCCn1c(=S)[nH]c2ccccc21,1%,8.9µM*,?,23%,1%
CCC(=O)N1CCc2cc(Br)cc(S(=O)(=O)CCC(=O)Nc3ccc(Cl)cc3)c21,29%,-4%[59 µM],-2%,0%,-2%
COC(=O)CSc1cnc2ccccc2n1,33%,17%[59 µM],10%,2%,?
CS(=O)(=O)N1CCC2(CCN(c3ccccn3)CC2)CC1,·,3%[12.7 µM],·,·,·
COc1ccc2c(c1)C(=NNc1ccc(C(=O)O)cc1)c1cc(OC)ccc1-2,?,?,50µM*,-1%,40µM*
CCOC(=O)c1cc(-c2ccccc2)n(-c2cccc(C(=O)N(CC)c3ccccc3)c2)c1C,-10%,?,?,-8%,10µM*
CSCCC1NC2(C(=O)Nc3c(Cl)cccc32)[C@@H]2C(=O)N(C3CCCC3)C(=O)[C@H]12 (stereo not given in full),4%,71µM*,?,-24%,-24%
CC(C)(C)c1ccc(-c2nc(C#N)c(NCc3ccncc3)o2)cc1,-19%,20µM*,79µM*,-1%,79µM*
CC1Cc2ccccc2N1C(=O)COC(=O)c1ccc(Cl)c(S(=O)(=O)N2CCOCC2)c1 (stereo not given),-1%,-7%[12.7 µM],-34%,-1%,-33%
